The results in this text go back to PubChem BioAssay AID598 (SRMLSC, 2007).

The whole screen tested about 85,000 compounds, of which about 5,100 (6%) were called active. This excerpt belongs to a sample that is enriched for actives. Values without a mark were called inactive.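 How the source made its calls: active means viability at or below 40%; inactive means viability above 40%.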

What is called viability is a read-out of living cells in per cent, often relative to untreated cells.

A short description of this experiment: H69AR cell viability reduction – human, 86K library, primary screen (AID 598).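 Further: multidrug resistant small cell line overexpressing MRP-1 efflux transporter; 100% = mean luminescence of untreated control wells.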 To be noted: H69AR lung tumor viability, ATP luminescence, 72 h; at 10 µM; active compounds read low.
Regarding `N#CC1=C(SCc2ccc(C#N)cc2)N=C(N)C(c2nc(-c3ccccc3)cs2)C12CCCCC2` (configuration not stated), the viability is 56.8%. Turning to `CCOc1ccc(C(O)Cc2nc3ccccc3n2C)cc1` (configuration not stated), the viability is 96.6%.

Consider `CCOc1ccccc1NC(=O)c1cccnc1`, for which the viability was 87.4%. The result for `Cc1nnc(OCC(=O)NCCC2=CCCCC2)c2ccccc12` reads 101%. To `Cc1ccc(Cn2c(C)nc3c(c2=O)c2nc4ccccc4nc2n3Cc2ccco2)cc1` belongs 83.3%; to `CC(=O)c1ccc2c(c1)c1ccccc1n2CC(C)C`, 73.2%; to `O=C1CCCC2=C1C(c1cccs1)n1nc(SCc3ccccc3)nc1N2` (configuration not stated), 28.9% (active).

Regarding `Cc1ccc(S(=O)(=O)NC(=O)N2CCCC(C)(C)C2)cc1`, the viability is 91%.

For `CCCNC(=S)N1CCC(NC(=O)C23CC4CC(CC(C4)C2)C3)CC1`, the viability was 101%. To `COc1ccc(Cl)cc1C(=O)NCc1cn(C)nc1C` belongs 86.1%. To `O=S1(=O)C=C(SCCN2CCCC2)c2ccccc21` belongs 74.3%. The result for `CC(C)Oc1ccc(C(=O)NC(C)(C)CO)cc1` reads 106%. In the case of `Cc1cc(NC(=O)c2cc(-c3cccs3)on2)nn1Cc1ccc(Cl)cc1`, the viability was 26.1% (active).

`Cc1nc(NC(=O)C2CCCCC2)sc1C`: the viability was 91.5%.

As for `CCc1ccc(Nc2ncc3c(n2)CC(c2ccco2)CC3=O)cc1` (configuration not stated), the viability is 26.3% (active).

In the case of `COc1ccc(C2CC(c3cccs3)=Nc3ccccc3S2)cc1OC` (configuration not stated), the viability was 20.8% (active). Consider `CCCOn1c(-n2nc(C)cc2C)nc2ccccc2c1=O`, for which the viability was 93.8%. The result for `CC1CCN(S(=O)(=O)c2ccc(S(=O)(=O)NCc3ccco3)cc2)CC1` reads 75.4%. To `O=c1c2ccccc2nc(N/N=C/c2ccccc2)n1O` belongs 46.3%.

On to `Fc1ccc(-n2c(Cc3ccccc3)nnc2SCc2nc(-c3ccc(Cl)cc3)no2)cc1`, for which the viability was 90.9%. To `COc1cc2c(cc1OC)C(C(C)C)=NC(C)(C)C2` belongs 88.9%. The result for `c1coc(-c2nc3nc4ccccc4n3nc2-c2ccco2)c1` reads 82.6%; that for `CCCc1[nH]nc2c1C(c1ccc(Br)s1)C(C#N)=C(N)O2` (configuration not stated), 1.42% (active). To `CNC(=S)N1N=C(c2ccccc2)CC1c1ccc(Br)cc1` (configuration not stated) belongs 76.7%; to `CS(=O)(=O)n1nc(-c2ccccc2)nc1NCc1ccco1`, 96.7%.

For `CCOC(=O)C1=C(CSc2nccn2C)NC(=O)NC1c1ccc(OC)cc1` (configuration not stated), the viability is 82.8%. To `CC(C)Cn1c(N)c(C(=O)NCc2cccs2)c2nc3ccccc3nc21` belongs 1.75% (active); to `O=C(Nc1ccc(Cl)cn1)Nc1cccs1`, 98.4%. To `NC(=O)c1ncc(C(F)(F)F)cc1Oc1ccc(F)cc1` belongs 102%; to `CCOc1ccc(NC(=O)CN2CCN(CC(=O)Nc3ccc(OC)cc3)CC2)cc1`, 56.5%; to `c1ccc(-n2ncc3c2ncn2c(CSc4nc5ccccc5s4)nnc32)cc1`, 5.83% (active). On to `COC(=O)C1=C(Nc2ccc(C)cc2)C=C(C)C(C(=O)OC)C1c1ccc(F)cc1` (configuration not stated), for which the viability is 12.1% (active).

For `COc1ccc(Nc2oc(-c3ccccc3Cl)nc2C#N)cc1`, the viability was 14.3% (active).

`CCC(=O)Nc1ccc2c(c1)nc(CCN1CCN(C)CC1)n2C`: the viability was 74.1%. With `Cn1c(=N)n(CC(O)c2ccccc2)c2ccccc21` (configuration not stated), the viability is 80.7%.

Take `O=C(c1ccccc1Oc1ccccc1)N1CCN(c2ccc(F)cc2)CC1`: the viability was 100%.

In the case of `CS(=O)(=O)N(CC(O)Cn1c2ccccc2c2ccccc21)c1cccc2ccccc12` (configuration not stated), the viability is 1.71% (active). The result for `CCN(CC)C(=O)CSc1nnc(-c2cccc(OC)c2)o1` reads 76.1%; that for `COc1ccc(NC(=O)CC2COc3ccccc3O2)c(OC)c1` (configuration not stated), 105%; that for `CCCn1nnc(NC(=O)COc2ccc(CC)cc2)n1`, 95.5%. The result for `COc1ccc(CC(=O)Nc2ccc(-c3nnc(-c4ccccc4)o3)cc2)cc1` reads 58.1%.

Regarding `CCN(CC)CCCNC(=O)CCc1ccccc1`, the viability is 97.4%. To `COc1cc(C(=O)Nc2nccs2)cc(OC)c1OC` belongs 84.2%; to `O=S(=O)(c1ccc(Br)cc1)n1ccc2ccccc21`, 8.36% (active). Take `CCOC(=O)N1CCN(C(=O)c2ccc(S(=O)(=O)c3ccc(C)cc3)c(NC(C)=O)c2)CC1`: the viability is 85.8%. The result for `Cc1ccc(S(=O)(=O)NCCSC(C)(C)C)cc1` reads 106%; that for `CCOC(=O)N1CCN(C(c2cccnc2)c2ccc3cccnc3c2O)CC1` (configuration not stated), 35.2% (active); that for `O=C(Cc1cccc2ccccc12)Nc1ccc2oc(-c3ccccc3)nc2c1`, 59.7%. `C/C(=C\C(=O)c1cccnc1)Nc1ccc(C)c(C)c1`: the viability was 93.1%. The result for `O=C(CSc1nnnn1-c1ccccc1)NCc1ccco1` reads 80%.

As to `COc1ccc(CCn2c(-c3ccco3)nc3nc4ccccc4nc32)cc1OC`, the viability is 55.4%. To `Cc1ccc(-n2c(SCC(=O)Nc3ccc4c(c3)OCO4)nnc2-c2ccccn2)cc1` belongs 65.9%. To `CCN(CC(=O)NCc1cccs1)c1nnnn1-c1ccccc1` belongs 14% (active); to `C/C=C/C(=O)Nc1nnc(C(C)C)s1`, 96.5%; to `O=C(NCCc1ccccc1)c1ccc(OCCOc2ccccc2)cc1`, 87.8%. To `Cc1ccc(Nc2cc(=O)n(C3CCCCC3)c(=O)[nH]2)cc1C` belongs 9.54% (active); to `COC(=O)c1ccc(CSc2nnc(NC(C)C)s2)cc1`, 98.2%.

Turning to `Cc1cccc(NC(=O)c2sc3nc4c(c(-c5ccco5)c3c2N)CCC4)c1`, the viability is 78.6%. To `COC(=O)c1c(C)c(C)nc(N)c1C#N` belongs 98.1%; to `CNC(=O)c1ccc2nc(NC(C)=O)sc2c1`, 99%. To `CCCCCN1CC(O)=C(c2nc(-c3ccc(Cl)cc3)cs2)C1=N` belongs 99%; to `Cc1cccc(C(=O)Nc2ccccc2N2CCN(c3ccc(F)cc3)CC2)c1`, 89.6%. To `COc1ccc(CN(CC(=O)NC2CCCC2)C(=O)CCC(=O)Nc2cc(C)on2)cc1` belongs 96.3%.

For the compound `Cc1ccc(/C=N/NC(=O)Cn2nc(C)c(Br)c2C)o1`, the viability was 102%.

With `CC(=O)Oc1ccc(NC(=O)CCC2CCCCC2)c(C(=O)O)c1`, the viability is 101%. The result for `Cc1cc(C(=O)Nc2c(C)n(C)n(-c3ccccc3)c2=O)cs1` reads 110%.

Turning to `O=C(NCc1ccccc1)[C@@H]1CSC2c3ccccc3C(=O)N21` (some centres not stated), the viability was 78.5%. With `OC(COc1ccccc1)Cn1cc(Br)cn1` (configuration not stated), the viability was 109%. For the compound `COc1ccc(N(CC(=O)NC2CCCCC2)C(=O)CNC(=O)c2ccco2)c(OC)c1`, the viability was 97.8%. Regarding `COc1ccc(-c2ccc(-c3noc(-c4ccncc4)n3)c(OC)n2)cc1`, the viability is 93.4%. `CC1=CC(=O)C=CC1(C)C(Cl)(Cl)Cl` (configuration not stated): the viability was 105%.

Regarding `O=C(NCc1ccco1)C1(c2ccc(Cl)cc2)CCCC1`, the viability is 96.8%. The result for `COc1cc(CC(=O)NCc2cccs2)cc(OC)c1OC` reads 106%.

With `c1ccc(-c2nc(NCc3ccco3)c3ccccc3n2)cc1`, the viability is 87.9%.

On to `N#CC1=C(N)Oc2c(sc3ccccc23)C1c1ccco1` (configuration not stated), for which the viability is 14.4% (active).

As to `O=C(CSc1c2c(nc3ccc(Cl)cc13)CCCC2)NCc1ccco1`, the viability is 7.34% (active).

Turning to `CC(C)(C)C(=O)Cn1c(NCCO)nc2ccccc21`, the viability is 98%. The result for `CCN1C(=O)/C(=C\N2CCOCC2)SC1=S` reads 86.2%. As for `Cc1cc(C)cc(N(CC(=O)NCC2CCCO2)S(=O)(=O)c2c(C)noc2C)c1` (configuration not stated), the viability was 92.5%. To `CCc1c(O)nc(SCC(=O)Nc2ccccc2)n(C(C)CC)c1=O` (configuration not stated) belongs 74.6%; to `O=C(c1cccc(N2CCCC2=O)c1)N1CCOCC1`, 110%. On to `CC(NC(=O)CSc1nc2c(cc1C#N)CN(C)CC2)c1ccccc1` (configuration not stated), for which the viability is 15.6% (active). To `Cc1ccc(-n2cc3ccc([N+](=O)[O-])cc3n2)cc1` belongs 76.8%; to `O=C(Cn1nc(C(F)(F)F)c2c1CCC2)NCc1ccc(F)cc1`, 104%; to `Cc1cc(Oc2ccccc2)nc(N2CCOCC2)n1`, 94.1%. To `Cc1ccc(C)c(N(CC(=O)NCc2ccco2)C(=O)CCC(=O)Nc2ccccn2)c1` belongs 98.1%; to `CCn1c(=O)cc(OCC(=O)NCCCN2CCN(c3cccc(Cl)c3)CC2)c2ccccc21`, 43.8%. The result for `Cc1cccc(-n2c(N)c(C(=O)N3CCN(C)CC3)sc2=S)c1` reads 94.4%; that for `COC(=O)Nc1nc2ccc(Sc3ccccc3)cc2[nH]1`, 17.5% (active); that for `CCOC(=O)c1[nH]c(C)c(C(=O)OCC(=O)N2c3ccccc3CC2C)c1C` (configuration not stated), 87%.

For the compound `O=C(c1cc2c(s1)CCC2)N1CCN(c2ccccc2)CC1`, the viability was 39.4% (active). To `CCC1(C)Cc2c(sc3nc4n(c(=O)c23)CCCS4)CO1` (configuration not stated) belongs 93.3%; to `CC(=O)c1sc(NC(=O)c2ccc(C)cc2)nc1C`, 80%; to `COC(=O)c1nc2ccccc2s1`, 86.8%. For the compound `CCCCNC(=O)C1CCCNC1=O` (configuration not stated), the viability is 98.9%. The result for `COc1ccc(S(=O)(=O)NCc2ccc(C(=O)N(C)Cc3ccco3)cc2)cc1` reads 76.5%; that for `C#CCN1C(=O)C(O)(CC(=O)c2cc(OC)ccc2OC)c2ccccc21` (configuration not stated), 17.6% (active).
